According to PubChem BioAssay (EPA / NIEHS):
The source made the active and inactive calls. How the source made its calls: active means hit-call score of the fitted dose curve at least 0.9, where 1 is the maximum; inactive means score below 0.9.

These compounds were tested on Interferon-gamma inducible Protein 10 (IP10), CXCL10 (gene 3627) (assay: BSK_BE3C_IP10: BioMAP Diversity Plus: BE3C Assay for Interferon-gamma inducible Protein 10 (IP10) Biomarker Activity (AID 2283034)). Settings: primary human bronchial epithelial cells; actives raise or lower the signal.
Description: BSK_BE3C is a cell-based, multiplexed-readout assay that uses bronchial epithelial cell, a human lung primary cell, with measurements taken at 24 hours after chemical dosing in a 96-well plate.BSK_BE3C_IP10 is an assay component measured in the BSK_BE3C assay. It measures IP-10 antibody related to regulation of gene expression using ELISA technology.Data from the assay component BSK_BE3C_IP10 was analyzed into 1 assay endpoint. This assay endpoint, BSK_BE3C_IP10, was analyzed with bidirectional fitting relative to DMSO as the negative control and baseline of activity. Using a type of binding reporter, gain or loss-of-signal activity can be used to understand changes in the signaling as they relate to the gene CXCL10. Furthermore, this assay endpoint can be referred to as a primary readout, because this assay has produced multiple assay endpoints where this one serves a signaling function. To generalize the intended target to other relatable targets, this assay endpoint is annotated to the cytokine intended target family, where the subfamily is chemotactic factor.
The levels of cell surface (or secreted, indicated by the prefix "s") biomarker endpoints were measured by ELISA. Overt cytotoxicity to cells in confluent adherent cultures (all systems other than the BT system) was assessed by measuring total protein levels using sulforhodamine B (SRB) staining in parallel cultures at the time of biomarker measurements, indicated as SRB endpoints. For proliferation assays for adherent cell types, individual cell types are cultured at sub-confluence and relative cell numbers quantified by SRB staining at time points optimized for each system (48 h: 3C and CASM3C systems; 72 h: BT and HDF3CGF systems; 96 h: SAg system). SRB was performed by staining cells with 0.1% SRB after fixation with 10% TCA and reading wells at 560 nm.Viability and proliferation of PBMC (T cells) was quantified by Alamar Blue reduction for the SAg and BT systems. For PBMC viability (referred to as PBMC Cytotoxicity within the assay endpoint names), cells were plated (75,000/well in a 96-well plate) and then chemical samples added for 1 h before addition of activators, SEB and TSST-1 (20 ng/mL final concentration each). Cells were incubated for 90 h. Then, Alamar Blue (20 uL/well) (Invitrogen, Cat DAL1100) was added for 6 h, and the plates were read with a fluorescence microplate reader at 546/580 nm (excitation/emission). For PBMC proliferation, cells were plated and activated as above but incubated for only 16 h prior to addition of Alamar Blue. Plates were read after 6 h.
In the case of `Oc1c(Cl)cc(Cl)cc1Cl`, the outcome is reported as “inactive”.
In the case of `CCN(CC)C(=O)C(Cl)=C(C)OP(=O)(OC)OC`, the outcome is reported as “inactive”.
`CC(C)(C)c1ccccc1O` was tested, and the outcome was “inactive”.
With `CCOC(=O)C(SP(=S)(OC)OC)c1ccccc1` (stereo not given) the AC50 was 20 µM (active).
With `OC(Cc1ccccc1Cl)(Cn1[nH]cnc1=S)C1(Cl)CC1` (stereo not given) the AC50 was 15.8 µM (active).
In the case of `O=C(Cc1ccccc1)OCCc1ccccc1`, the outcome is reported as “inactive”.
With `c1ccc(-c2cccc(-c3ccccc3)c2)cc1` the AC50 was 14.4 µM (active).
In the case of `Cc1cc(Cl)ccc1OC(C)C(=O)O` (stereo not given), the outcome is reported as “inactive”.
In the case of `O=S(=O)(c1ccc(Cl)cc1)c1cc(Cl)c(Cl)cc1Cl`, the AC50 is reported as 28.6 µM (active).
With `Clc1cccc(Cl)c1Cl` the outcome was “inactive”.
In the case of `Cc1ccc(OP(=O)(Oc2ccc(C)cc2C)Oc2ccc(C)cc2C)c(C)c1`, the outcome is reported as “inactive”.
`Nc1c(Oc2ccccc2)cc(O)c2c1C(=O)c1ccccc1C2=O` was tested, and the outcome was “inactive”.
In the case of `Oc1cc(Cl)c(Cl)cc1Cl`, the AC50 is reported as 32.2 µM (active).
With `O=C(CCl)NCO` the outcome was “inactive”.
For `CCOC(=O)CC(=O)CCl`, the AC50 was 20 µM (active).
`O=c1oc2ccccc2c(O)c1C(CC(O)c1ccc(-c2ccc(Br)cc2)cc1)c1ccccc1` (stereo not given) was tested, and the AC50 was 5.4 µM (active).
For `Oc1c(Br)cc(Br)cc1Br`, the AC50 was 20 µM (active).
`CCCCOC(=O)COC(=O)c1ccccc1C(=O)OCCCC` was tested, and the outcome was “inactive”.
In the case of `CC(C)=CC1C(C(=O)OCc2cccc(Oc3ccccc3)c2)C1(C)C` (stereo not given), the outcome is reported as “inactive”.
With `Cc1cccc(OP(=O)(Oc2cccc(C)c2)Oc2cccc(C)c2)c1` the outcome was “inactive”.
With `CCOP(=S)(OCC)OP(=S)(OCC)OCC` the outcome was “inactive”.
For `CC(C=O)Cc1ccc2c(c1)OCO2` (stereo not given), the outcome was “inactive”.
With `Oc1ccc(Cc2ccc(O)cc2)cc1` the outcome was “inactive”.
For `OCCCCO`, the outcome was “inactive”.
With `N#Cc1cccnc1` the outcome was “inactive”.
For `CN(C)C(=S)S`, the AC50 was 28.7 µM (active).
In the case of `CCCCN(CCCC)C(=S)[S-].CCCCN(CCCC)C(=S)[S-].[Ni+2]`, the outcome is reported as “inactive”.
For `Clc1cccc(Cl)c1`, the outcome was “inactive”.
`Cc1ccccc1OP(=O)(Oc1ccccc1)Oc1ccccc1` was tested, and the outcome was “inactive”.
In the case of `O=S(=O)(C(Cl)(Cl)Cl)C(Cl)(Cl)Cl`, the AC50 is reported as 2.86 µM (active).
For `Cc1cc(C)cc(C)c1`, the outcome was “inactive”.
`O=C(O)COc1cc(Cl)c(Cl)cc1Cl` was tested, and the outcome was “inactive”.
For `O=C(O)C1(c2ccc3c(c2)OC[C@H](Cc2ccc(-c4ccccc4)cc2)[C@H]3O)CCCC1`, the AC50 was 5.91 µM (active).
In the case of `CCOC(=O)CCN(SN(C)C(=O)Oc1cccc2c1OC(C)(C)C2)C(C)C`, the AC50 is reported as 14.1 µM (active).
`NC(=O)CCl` was tested, and the outcome was “inactive”.
For `CCOP(=S)(OCC)SCS(=O)(=O)C(C)(C)C`, the outcome was “inactive”.
With `CC(C)(COCC1CO1)COCC1CO1` (stereo not given) the outcome was “inactive”.
With `Nc1ccc(N)cc1` the outcome was “inactive”.
In the case of `Oc1cccc(-c2ccccc2)c1`, the outcome is reported as “inactive”.
For `O=[N+]([O-])c1cccc2ccccc12`, the outcome was “inactive”.
